According to PubChem BioAssay:
Activity calls are given as the source filed them. Unless noted, how the calls were made is not given here.

Experiments:
[1] = test system: Wnt5a (protein binding on small-molecule microarray); assay: small molecules binding Wnt5a protein – biophysical, small-molecule microarray, 635/667 nm fluorescence, primary screen (AID 1142); details: 635 nm fluorescence, higher = more signal;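 further: fluorescence read at 667 nm with signal to noise per printed feature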
[2] = ATP-based viability of Huh7 replicon cells – cell-based, CellTiter-Glo luminescence, basal, 48 h, cytotoxicity control for HCV replication inhibitor project, primary screen (AID 1143); details: higher = more signal, called active from +8 up or from −8 down;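 further: Huh7 hepatoma cells carrying a hepatitis C replication reporter with no stimulus; test concentration not given here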
[3] = Pseudomonas biofilm growth suppression – PAO1 strain, BacTiter-Glo luminescence, LB-PBS, primary screen (AID 1144); details: P. aeruginosa PAO1 biofilm, 12 h, higher = more signal
[4] = basal CRE-LacZ reporter activity in PC12 – cell-based, unstimulated, primary screen (AID 1145); details: no forskolin, luminescence, 4.5 h, higher = more signal, called active from +8 up or from −8 down
[5] = forskolin-driven CRE-LacZ activity in PC12 – cell-based, CRE-LacZ reporter, forskolin-stimulated, primary screen (AID 1146); details: luminescence, 4.5 h, higher = more signal, called active from +8 up or from −8 down;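 further: PC12 cells with 6xCRE LacZ reporter stimulated by forskolin 10 µM; beta-galactosidase reporter signal reflecting CREB driven transcription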
[6] = target: Streptavidin (Streptomyces avidinii) (UniProt P22629); assay: compounds binding control protein streptavidin – biophysical, small-molecule microarray, 635/667 nm fluorescence, artefact control for SMM compound annotation, primary screen (AID 1147); details: higher = more signal;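 further: signal reflects streptavidin binding to arrayed compounds as a control protein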
Chain of Streptavidin (Streptomyces avidinii) (P22629 whole entry, looked up): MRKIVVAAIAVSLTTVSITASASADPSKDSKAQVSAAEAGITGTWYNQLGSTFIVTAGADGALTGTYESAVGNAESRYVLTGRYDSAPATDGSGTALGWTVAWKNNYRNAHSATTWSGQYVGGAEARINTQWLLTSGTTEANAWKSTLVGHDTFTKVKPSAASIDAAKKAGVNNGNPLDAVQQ

[7] = probe aInhba binding on compound microarray – biochemical, small-molecule microarray, 635/667 nm fluorescence, primary screen (AID 1148); details: higher = more signal;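 further: score merges 667nm spot fluorescence with signal-to-noise for antibody binding to printed compounds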
Torsin-1A (Homo sapiens) [8] = target: Torsin-1A (Homo sapiens) (UniProt O14656); assay: TOR1A wild-type binding on microarray – cell lysate, small-molecule microarray, lysate, 635/667 nm, primary screen (AID 1149); details: COS7 hTOR1A-WT lysate, 635 nm fluorescence, higher = more signal
Chain of Torsin-1A (Homo sapiens) (O14656 whole entry, looked up): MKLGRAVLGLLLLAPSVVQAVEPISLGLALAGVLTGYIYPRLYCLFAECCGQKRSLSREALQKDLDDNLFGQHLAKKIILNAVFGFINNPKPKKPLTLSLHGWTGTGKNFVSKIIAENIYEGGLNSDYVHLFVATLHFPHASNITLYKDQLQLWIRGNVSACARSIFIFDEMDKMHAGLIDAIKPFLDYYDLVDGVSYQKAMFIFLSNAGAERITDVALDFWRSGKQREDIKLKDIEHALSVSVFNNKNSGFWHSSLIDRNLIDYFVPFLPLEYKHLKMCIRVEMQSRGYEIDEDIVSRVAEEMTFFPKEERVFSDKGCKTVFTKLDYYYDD

Torsin-1A (Homo sapiens) [9] = target: Torsin-1A (Homo sapiens) (UniProt O14656); assay: torsin A mutant lysate binding on microarrays – cell lysate, small-molecule microarray, COS7 lysate, 635/667 nm fluorescence, primary screen (AID 1150); details: COS7 hTOR1A mutant lysate, 635 nm fluorescence, higher = more signal;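 further: score pools 667 nm emission and signal to noise measuring lysate protein binding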
[10] = test system: Sonic hedgehog protein (Shh); assay: Sonic hedgehog microarray binding compounds – biochemical, small-molecule microarray, 635/667 nm fluorescence, primary screen (AID 1151); details: 635 nm fluorescence, higher = more signal;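 further: Shh protein binding to compounds spotted on small-molecule microarray slides; score combines spot fluorescence intensity with signal-to-noise across triplicate slides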
[11] = optical density shifts of acrAB sulA E. coli – strain DRC41, OD650, 48 h, E. coli filamentation inducer project, primary screen (AID 1152); details: higher = more signal, called active from +8 up or from −8 down;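 further: E. coli MC1000 strain DRC41 lacking acrAB efflux pump and sulA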
[12] = probe aLefty1 binding on compound microarray – biochemical, small-molecule microarray, 635/667 nm fluorescence, primary screen (AID 1153); details: higher = more signal;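 further: score merges spot fluorescence with signal-to-noise ratio from the scanned slide images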
[13] = plasmodial surface anion channel blockers, osmotic lysis – cell-based, P. falciparum Indochina, OD700, 1 h, primary screen (AID 1154); details: P. falciparum Indochina infected RBC osmotic lysis, higher = more signal, called active from +8 up or from −8 down
[14] = plasmodial surface anion channel blockers, osmotic lysis – cell-based, P. falciparum Indochina, OD700, 2 h, primary screen (AID 1155);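 further: lysis reports solute entry through the parasite surface anion channel PSAC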; details: P. falciparum Indochina infected erythrocytes, higher = more signal, called active from +8 up or from −8 down
[15] = changes in parasitized red cell lysis, either direction – P. falciparum Indochina, OD700, 3 h, PSAC antagonist project, primary screen (AID 1156); details: P. falciparum-infected erythrocytes, osmotic lysis, higher = more signal, called active from +8 up or from −8 down
[16] = plasmodial surface anion channel blockers, osmotic lysis – cell-based, P. falciparum Indochina, OD700, 18 h, primary screen (AID 1157); details: P. falciparum Indochina infected erythrocytes, osmotic lysis OD700, 18 h; higher = more signal, called active from +8 up or from −8 down
[17] = S6 kinase pathway phospho-S6 level changes – cell-based, A549, cytoblot, luminescence, serum-stimulated, primary screen (AID 1158); details: 5 h, higher = more signal;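 further: serum-stimulated A549 lung adenocarcinoma cells; signal is phosphorylated S6 detected by cytoblot immunostaining with HRP secondary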
[18] = target: NADPH oxidase 2 (Homo sapiens) (UniProt P04839); assay: compounds shifting NOX2 Amplex Red fluorescence – cell-based, HEK293-NOX2, PMA-stimulated, NOX inhibitor project, primary screen (AID 1159); details: 45 min, higher = more signal, called active from +8 up or from −8 down; further: test concentration not given here
Chain of NADPH oxidase 2 (Homo sapiens) (P04839 whole entry, looked up): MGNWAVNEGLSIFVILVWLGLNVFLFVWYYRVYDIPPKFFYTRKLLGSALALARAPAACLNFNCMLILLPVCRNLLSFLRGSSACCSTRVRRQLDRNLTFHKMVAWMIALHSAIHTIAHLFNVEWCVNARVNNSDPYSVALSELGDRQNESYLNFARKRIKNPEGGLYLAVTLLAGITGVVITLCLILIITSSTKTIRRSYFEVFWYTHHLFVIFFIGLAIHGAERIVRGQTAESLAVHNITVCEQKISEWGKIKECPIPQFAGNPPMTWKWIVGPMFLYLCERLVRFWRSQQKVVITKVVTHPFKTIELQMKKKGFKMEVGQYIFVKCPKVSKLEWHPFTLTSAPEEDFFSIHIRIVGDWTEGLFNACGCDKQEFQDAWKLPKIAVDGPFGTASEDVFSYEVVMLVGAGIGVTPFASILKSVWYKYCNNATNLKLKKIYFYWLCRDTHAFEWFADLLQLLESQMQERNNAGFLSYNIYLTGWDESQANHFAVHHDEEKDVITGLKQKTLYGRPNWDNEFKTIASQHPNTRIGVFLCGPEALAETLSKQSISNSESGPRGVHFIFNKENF

[19] = target: NADPH oxidase 4 (Homo sapiens) (UniProt Q9NPH5); assay: compounds shifting NOX4 Amplex Red fluorescence – cell-based, HEK293-NOX4, tetracycline-induced, NOX inhibitor project, primary screen (AID 1160); details: HEK293-NOX4, Amplex Red H2O2 fluorescence, 45 min; higher = more signal, called active from +8 up or from −8 down
Chain of NADPH oxidase 4 (Homo sapiens) (Q9NPH5 whole entry, looked up): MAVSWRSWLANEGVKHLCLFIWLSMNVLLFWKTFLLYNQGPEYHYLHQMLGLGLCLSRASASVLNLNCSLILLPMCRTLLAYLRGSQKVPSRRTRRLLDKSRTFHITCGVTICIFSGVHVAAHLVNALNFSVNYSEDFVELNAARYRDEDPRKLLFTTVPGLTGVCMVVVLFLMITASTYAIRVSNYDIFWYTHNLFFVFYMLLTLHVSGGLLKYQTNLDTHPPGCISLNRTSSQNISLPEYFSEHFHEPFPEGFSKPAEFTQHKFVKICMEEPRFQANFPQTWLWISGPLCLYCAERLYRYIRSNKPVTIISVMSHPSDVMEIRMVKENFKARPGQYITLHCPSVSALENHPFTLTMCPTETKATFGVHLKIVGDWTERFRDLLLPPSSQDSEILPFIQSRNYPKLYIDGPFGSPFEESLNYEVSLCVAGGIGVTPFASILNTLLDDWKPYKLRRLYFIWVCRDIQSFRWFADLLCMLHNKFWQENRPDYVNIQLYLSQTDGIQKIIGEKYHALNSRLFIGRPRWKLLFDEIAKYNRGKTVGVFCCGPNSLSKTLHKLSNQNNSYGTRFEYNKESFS

[20] = target: NADPH oxidase 5 (Homo sapiens) (UniProt Q96PH1); assay: compounds shifting NOX5 Amplex Red fluorescence – cell-based, HEK293-NOX5, NOX inhibitor project, primary screen (AID 1161); details: HEK293-NOX5, ionomycin, 45 min, higher = more signal
Chain of NADPH oxidase 5 (Homo sapiens) (Q96PH1 whole entry, looked up): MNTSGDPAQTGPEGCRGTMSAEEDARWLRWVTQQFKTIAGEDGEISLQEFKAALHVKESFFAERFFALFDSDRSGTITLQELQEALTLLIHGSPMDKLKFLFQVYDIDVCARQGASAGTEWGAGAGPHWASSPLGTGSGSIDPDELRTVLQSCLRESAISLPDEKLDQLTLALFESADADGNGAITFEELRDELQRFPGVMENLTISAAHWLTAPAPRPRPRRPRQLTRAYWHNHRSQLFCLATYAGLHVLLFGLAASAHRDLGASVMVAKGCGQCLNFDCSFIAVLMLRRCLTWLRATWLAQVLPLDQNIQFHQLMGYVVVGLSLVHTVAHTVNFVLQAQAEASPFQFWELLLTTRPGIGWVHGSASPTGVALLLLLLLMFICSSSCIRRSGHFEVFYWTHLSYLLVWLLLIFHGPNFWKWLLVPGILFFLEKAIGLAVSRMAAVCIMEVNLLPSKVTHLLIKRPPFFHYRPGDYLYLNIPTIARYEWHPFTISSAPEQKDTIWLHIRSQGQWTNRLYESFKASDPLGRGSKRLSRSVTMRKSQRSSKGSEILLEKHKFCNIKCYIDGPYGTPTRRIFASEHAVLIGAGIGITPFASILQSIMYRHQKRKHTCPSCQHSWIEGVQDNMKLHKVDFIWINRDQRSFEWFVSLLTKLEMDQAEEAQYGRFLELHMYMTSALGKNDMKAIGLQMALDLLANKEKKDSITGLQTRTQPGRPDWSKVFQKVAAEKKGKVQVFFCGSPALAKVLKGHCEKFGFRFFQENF

| Compound | composite z-score [1] | z-score [2] | z-score [3] | z-score [4] | z-score [5] | composite z-score [6] | composite z-score [7] | composite z-score (Torsin-1A (Homo sapiens) [8]) | composite z-score (Torsin-1A (Homo sapiens) [9]) | composite z-score [10] | z-score [11] | composite z-score [12] | z-score [13] | z-score [14] | z-score [15] | z-score [16] | z-score [17] | z-score [18] | z-score [19] | z-score [20] |
| --- | --- | --- | --- | --- | --- | --- | --- | --- | --- | --- | --- | --- | --- | --- | --- | --- | --- | --- | --- | --- |
| CC(C)CNC(=O)[C@@]1(C)c2ccccc2C(=O)N(Cc2cc(F)cc(C(F)(F)F)c2)[C@H]1c1ccc(CO)cc1 | 0.03 | 0.169 (inactive) | -0.428 (inactive) | -0.321 (inactive) | 0.13 (inactive) | -0.26 | -0.0719 | 0.194 | 0.127 | 1.23 | -0.144 (inactive) | 0.163 | 2.26 (inactive) | 0.684 (inactive) | 0.33 (inactive) | 0.253 (inactive) | 0.0857 | -0.152 (inactive) | 0.261 (inactive) | -0.364 |
| Cc1c(NC(=O)/C(C#N)=C/c2ccc(Cl)cc2)c(=O)n(-c2ccccc2)n1C | -0.159 | -1.62 (inactive) | -1.04 (inactive) | -0.374 (inactive) | -1.64 (inactive) | 1.33 | -0.0259 | 0.34 | 0.407 | -0.217 | 0.764 (inactive) | 0.0042 | 6.41 (inactive) | -0.238 (inactive) | -0.597 (inactive) | -1.44 (inactive) | 0.776 | -2.29 (inactive) | -0.376 (inactive) | 1.22 |
| CN(C)CCCNC(=O)[C@@H]1c2ccccc2C(=O)N(C2Cc3ccccc3C2)[C@H]1c1ccc(CO)cc1 | -0.128 | -0.701 (inactive) | 0.491 (inactive) | -0.502 (inactive) | -1.14 (inactive) | 0.359 | 0.217 | 0.798 | 0.802 | 0.318 | 0.776 (inactive) | -0.765 | 3.98 (inactive) | 0.517 (inactive) | 1.79 (inactive) | 0.281 (inactive) | -0.421 | 0.498 (inactive) | 1.25 (inactive) | 0.545 |
| CCOC(=O)C1=C(C(=O)OCC)N(S(=O)(=O)CC[Si](C)(C)C)[C@H](c2ccccc2)CC1 | 0.263 | -4.45 (inactive) | 0.338 (inactive) | 0.229 (inactive) | 0.207 (inactive) | 0.955 | 0.131 | 0.454 | 0.476 | -0.424 | -0.941 (inactive) | 0.174 | 1.23 (inactive) | 0.763 (inactive) | 0.106 (inactive) | 0.19 (inactive) | -0.405 | -0.135 (inactive) | 0.232 (inactive) | 0.134 |
| O=C1OCCC=C[C@H]2OC34C=CCN(CCN5CCOCC5)C(=O)[C@H]3N(CCCO)C(=O)[C@@H]4C12 (stereo not given in full) | -0.543 | -2.19 (inactive) | -0.561 (inactive) | -0.354 (inactive) | 1.74 (inactive) | -0.613 | -0.0066 | -1.78 | -1.33 | 0.243 | 0.274 (inactive) | -0.0464 | 0.377 (inactive) | -1.35 (inactive) | 0.901 (inactive) | -1.73 (inactive) | 0.41 | -0.433 (inactive) | -1.97 (inactive) | -0.183 |
| COc1ccc([Si](C)(C)[C@H]2[C@H](CCO)O[C@@]3(C(=O)N(Cc4ccccc4)c4ccc(N(C=O)c5ccccc5)cc43)[C@@H]2C)cc1 | 0.078 | -6.74 (inactive) | -0.862 (inactive) | 2.08 (inactive) | -0.993 (inactive) | 0.593 | 0.122 | -0.0549 | 0.865 | 1.52 | 0.352 (inactive) | 0.0927 | 5.68 (inactive) | 2.52 (inactive) | 1.12 (inactive) | 1.28 (inactive) | 0.456 | -0.98 (inactive) | 0.184 (inactive) | 1.23 |
| C=CCC(OC(C)=O)[C@@H]1[C@@H](N(Cc2cc3ccccc3o2)C(=O)Cc2ccc(OC)cc2)c2cc(OCCCO)ccc2N1C(=O)Cc1ccc(OC)cc1 (stereo not given in full) | -0.0737 | -1.17 (inactive) | 0.0258 (inactive) | 0.469 (inactive) | -0.0385 (inactive) | -0.213 | 0.168 | 0.29 | 0.34 | 0.551 | -0.759 (inactive) | 0.0091 | 2.19 (inactive) | 0.297 (inactive) | 1.23 (inactive) | 0.336 (inactive) | -0.0725 | -0.685 (inactive) | -0.727 (inactive) | -2.19 |
| CC1CC/C=C\[C@H]2OC34C=CCN(CCN5CCOCC5)C(=O)[C@H]3N(CCCCCCO)C(=O)[C@@H]4C2C(=O)O1 (stereo not given in full) | -0.603 | 0.524 (inactive) | 0.0591 (inactive) | 0.605 (inactive) | 0.241 (inactive) | -0.66 | -0.104 | -1.52 | -0.948 | 0.527 | -0.044 (inactive) | -0.187 | 0.592 (inactive) | 0.267 (inactive) | 0.215 (inactive) | 0.182 (inactive) | -0.375 | 0.726 (inactive) | -0.0532 (inactive) | 1.96 |
| C=CC[C@]1(C(=O)NCCCOC)N=C(c2ccc(OCCCO)cc2)O[C@H]1c1ccccc1 | 0.274 | -2.26 (inactive) | -0.747 (inactive) | 0.857 (inactive) | 0.15 (inactive) | -0.0374 | -0.0986 | 0.872 | 1.37 | -1.62 | 0.898 (inactive) | -0.0172 | 12.3 (active) | 0.912 (inactive) | 0.932 (inactive) | 0.643 (inactive) | 0.727 | -2.35 (inactive) | -0.164 (inactive) | -0.87 |
